In the library only some 27% were active in any assay of this set; here they are far more common.
Cav32 inh: Cav3.2 calcium influx blockers – cell-based, Fluo-4 calcium fluorescence, FDSS, MLSMR library, primary screen. Voltage-dependent T-type calcium channel subunit alpha-1H (Homo sapiens), O95180. AID 449739, 2010. Cav3.2-expressing cells; stronger effect = lower value. B-score at 10 µM. hit rate 4% among 100,000;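 active = single-dose well whose peak fluorescence ratio is a statistical outlier from its plate by either plate-standardised score or position-corrected B-score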
CYP2C9 inhib: blockers of cytochrome P450 2C9 activity – biochemical, luminescence, ADME assay, primary screen | AID 777, 2007 | CYP2C9 Supersomes, luciferin-H conversion | hit rate 20% among 96,000 | P11712 | inhibition, % at 5 µM;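 active = blocking of liver enzyme CYP2C9 beyond about 50% at 5 µM, limit read from the data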
CYP2C19 activ: human CYP2C19 activators, primary screen, biochemical, luminescence; Cytochrome P450 2C19 (Homo sapiens), P33261; recombinant CYP2C19, luciferin-H EGE luminescence; stronger effect = higher value; 0 = fully inhibited enzyme, 1 = untreated enzyme; activation factor at 5 µM; 96,000 tested, under 10 active; AID 1025, 2008;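 active = activation factor of at least 2 at 5 µM in the primary screen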;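 also: 0 = wells with 2.5 mM tranylcypromine and 1 = vehicle-only wells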
Target sequence (P33261 whole entry, looked up): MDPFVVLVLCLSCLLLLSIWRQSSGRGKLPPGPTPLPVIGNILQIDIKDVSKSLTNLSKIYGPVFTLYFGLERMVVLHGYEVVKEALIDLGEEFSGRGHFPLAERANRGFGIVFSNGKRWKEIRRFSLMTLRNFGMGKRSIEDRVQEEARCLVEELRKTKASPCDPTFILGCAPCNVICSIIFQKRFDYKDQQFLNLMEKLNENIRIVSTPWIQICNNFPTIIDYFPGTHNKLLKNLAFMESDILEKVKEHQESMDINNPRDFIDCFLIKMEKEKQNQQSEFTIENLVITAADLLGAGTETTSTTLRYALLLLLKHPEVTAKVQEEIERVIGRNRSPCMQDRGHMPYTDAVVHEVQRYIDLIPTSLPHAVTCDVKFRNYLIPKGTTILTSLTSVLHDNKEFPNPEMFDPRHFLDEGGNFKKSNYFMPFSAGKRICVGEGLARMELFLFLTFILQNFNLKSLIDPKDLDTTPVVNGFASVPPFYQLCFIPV
CYP2C9 act: human CYP2C9 activators, primary screen, biochemical, luminescence; Cytochrome P450 2C9 (Homo sapiens), P11712; activation factor at 5 µM; hit rate 1.4% among 96,000; recombinant CYP2C9, luciferin-H conversion; stronger effect = higher value; factor 1 = untreated enzyme, 0 = blocked;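 active = activation factor of 2 or more for CYP2C9 at a 5 µM dose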;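 also: 0 = sulfaphenazole-blocked wells and 1 = vehicle-only wells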
CYP2C19 inh: blockers of cytochrome P450 2C19 activity – biochemical, luminescence, ADME assay, primary screen. P33261. CYP2C19 Supersomes, luciferin-H EGE luminescence, 30 min. inhibition, % at 5 µM. hit rate 21% among 96,000. AID 778, 2007;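 active = CYP2C19 inhibition above a set limit at 5 µM in the primary screen, cut at about 50% in these data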;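 also: plate controls were negative control wells for no effect and 2.5 mM tranylcypromine positive control for full effect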
Starred values were filed as active, the others as inactive.

Screening Cc1nn(Cc2ccc(Cl)c(Cl)c2)c(C)c1NC(=O)c1cc(CC(C)C)on1 returned Cav32 inh -8.6*, CYP2C9 inhib 82*, CYP2C19 activ 0.3, CYP2C9 act 0.2 and CYP2C19 inh 74*.
`Cc1cc(OCC(=O)Nc2ccccc2F)nc(C(C)C)n1` gave Cav32 inh 1.2, CYP2C9 inhib 7, CYP2C19 activ 0.8, CYP2C9 act 0.9 and CYP2C19 inh 19.
For CN(c1ccccc1)S(=O)(=O)c1cc(C(=O)c2nccn2C)ccc1Cl the results were Cav32 inh -0.7, CYP2C9 inhib 91*, CYP2C19 activ 0, CYP2C9 act 0.1 and CYP2C19 inh 99*.
Screening COc1ccc(C2Oc3ccccc3N2C(C)=O)cc1 (centres undefined) returned Cav32 inh -0.02, CYP2C9 inhib 69*, CYP2C19 activ 0.4, CYP2C9 act 0.3 and CYP2C19 inh 64*.
Screening COc1cc(OC)c2c(c1)C(=O)c1cc(OC)cc(OC)c1C2=O returned Cav32 inh 0.2, CYP2C9 inhib 2, CYP2C19 activ 1, CYP2C9 act 1 and CYP2C19 inh 4.
Screening CC1CC(N(C(=O)c2ccco2)c2ccccc2)c2ccccc2N1 (centres undefined) returned Cav32 inh -4.3*, CYP2C9 inhib 96*, CYP2C19 activ 0.2, CYP2C9 act 0 and CYP2C19 inh 84*.
For O=C(O)CC(CNS(=O)(=O)c1ccccc1)c1ccccc1 (centres undefined) the results were Cav32 inh -1.2, CYP2C9 inhib 6, CYP2C19 activ 0.9, CYP2C9 act 0.9 and CYP2C19 inh 6.
For O=C(CCCCCn1c(=O)[nH]c2ccsc2c1=O)N1CCN(C2CCCCC2)CC1 the results were Cav32 inh 1.1, CYP2C9 inhib 72*, CYP2C19 activ 0.4, CYP2C9 act 0.3 and CYP2C19 inh 56*.
`CCn1cc(C(=O)OCC(=O)Nc2ccc(S(=O)(=O)N3CCCC3)cc2)c(=O)c2ccc(C)nc21` gave Cav32 inh 0.26, CYP2C9 inhib 68*, CYP2C19 activ 0.9, CYP2C9 act 0.3 and CYP2C19 inh 6.
`O=C(O)CONC(=O)c1cc(OCC(F)(F)F)ccc1OCC(F)(F)F` gave Cav32 inh 0.16, CYP2C9 inhib -3, CYP2C19 activ 1, CYP2C9 act 1 and CYP2C19 inh -1.
For O=C(Nc1nc2c(s1)C(=O)CCC2)c1ccccc1 the results were Cav32 inh -0.3, CYP2C9 inhib 53*, CYP2C19 activ 0.6, CYP2C9 act 0.5 and CYP2C19 inh 41.
`O=C1CCCC(O)=C1C1C2=C(CCCC2=O)Oc2ccccc21` (centres undefined) gave Cav32 inh -0.091, CYP2C9 inhib 20, CYP2C19 activ 0.9, CYP2C9 act 0.8 and CYP2C19 inh 9.
`O=C(c1ccco1)N1CCN(c2ncnc3sc4c(c23)CCC4)CC1` gave Cav32 inh 2.1, CYP2C9 inhib 86*, CYP2C19 activ 0.3, CYP2C9 act 0.1 and CYP2C19 inh 72*.
`O=C(Nc1ccccn1)c1cc2ccccc2o1` gave Cav32 inh 0.18.
`Cc1c(C(=O)NCc2cccs2)oc2ccccc12` gave Cav32 inh -1.7, CYP2C9 inhib 20, CYP2C19 activ 0.6, CYP2C9 act 0.8 and CYP2C19 inh 43.
For O=C(COc1ccccc1)N1CCN(c2ncnc3c2cnn3-c2ccccc2)CC1 the results were Cav32 inh 0.47, CYP2C9 inhib 71*, CYP2C19 activ 0.2, CYP2C9 act 0.3 and CYP2C19 inh 80*.
`COC(=O)[C@@H]1C[C@@H]2CC[C@@H](O)C[C@@H]2N1Cc1ccc(N2CCN(C)CC2)cc1` gave Cav32 inh 0.28.
For CC(=NCc1ccncc1)C1=C(O)c2ccccc2C1=O the results were Cav32 inh 0.4, CYP2C9 inhib 83*, CYP2C19 activ 0.3, CYP2C9 act 0.2 and CYP2C19 inh 65*.
For CCCNC(=O)CSc1nnc(C)s1 the results were Cav32 inh 0.34, CYP2C9 inhib 22, CYP2C19 activ 0.8, CYP2C9 act 0.8 and CYP2C19 inh 17.
